Some test systems named below: NCI-H23 lung; NCI-H226 lung; NCI-H322M lung; HOP-62 NSCLC; NCI-H460 lung; HOP-92 NSCLC; NCI-H522 lung; A549/ATCC NSCLC; 786-0 renal; COLO 205 colon.
Test in all cases: NCI-60 one-dose screen, 48 h (100 = growth as untreated, 0 = no growth, -100 = all killed)
Holding throughout (conditions): 10 µM unless noted

About 83,000 compounds went through this panel and 20% of them were active in at least one assay; those are over-represented in the sample as a whole.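 Note: values are percent growth. 100 is the growth of untreated cells, values between 100 and 0 indicate rising inhibition; between -100 and 0 indicates cell death.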 Unmarked numbers belong to inactive results. Activity calls are given as the source filed them. How the source made its calls: active means growth percent below 10; inactive means the rest.

For `O=C(CCN1C(=O)/C(=C/c2ccc(O)cc2)SC1=S)Nc1ccc(Cl)cc1`, the growth with NCI-H23 lung is 91.3%; in the assay on NCI-H226 lung, 97.8%; in the assay on NCI-H322M lung, 82.6%; in the assay with HOP-62 NSCLC it was 84.8%; in the assay with NCI-H460 lung it was 102%; with HOP-92 NSCLC, 85.9%. Also, the growth was 19.9% with NCI-H522 lung, 92.1% in the assay on A549/ATCC NSCLC, 99.7% in the assay on 786-0 renal and 120% with COLO 205 colon.

On to `CCOC(=O)Cn1c(C)c(/C=N/NC(=O)c2cc3c(ccc4ccccc43)o2)c2ccccc21`, for which the growth was 27.7% in the assay on NCI-H23 lung; 19.4% in the assay on NCI-H226 lung; 41.5% with NCI-H322M lung; 26.5% in the assay on HOP-62 NSCLC; 5.99% (active) with NCI-H460 lung; 60.5% in the assay with HOP-92 NSCLC. The growth in the assay with NCI-H522 lung is -25.5% (active); in the assay on A549/ATCC NSCLC it was 21.8%; in the assay on 786-0 renal, 20.7%; in the assay with COLO 205 colon, -39.9% (active).

For `O=C(/C=C/c1ccc([N+](=O)[O-])o1)NNC(=O)c1cc2ccccc2cc1O`, the growth with NCI-H23 lung was 6.76% (active); with NCI-H226 lung it was 0.682% (active); in the assay on NCI-H322M lung, 23.3%; in the assay with HOP-62 NSCLC it was 27.5%; in the assay on NCI-H460 lung, 9.04% (active); in the assay on HOP-92 NSCLC it was 4.15% (active). The growth in the assay with NCI-H522 lung was -79.5% (active); with A549/ATCC NSCLC, 32.4%; with 786-0 renal, -23.8% (active); in the assay on COLO 205 colon it was -7.38% (active).

Turning to `CN1CCN(Cc2ccc(NC(=O)c3cncc(C#Cc4cnccc4C#N)c3)cc2C(F)(F)F)CC1`, the growth with NCI-H23 lung was 49.2%; in the assay with NCI-H226 lung, 40.4%; with NCI-H322M lung, 99.4%; with HOP-62 NSCLC it was 76.8%; in the assay on NCI-H460 lung, 59.2%; in the assay with HOP-92 NSCLC, 36%. The growth was 66.7% with NCI-H522 lung, 90.4% in the assay with A549/ATCC NSCLC, 101% in the assay on 786-0 renal and 24.6% with COLO 205 colon.

Turning to `COc1cc(C(=O)/C=C/c2ccc(OCCCCCC[P+](c3ccccc3)(c3ccccc3)c3ccccc3)cc2)cc(OC)c1OC`, the growth in the assay on NCI-H23 lung is -63% (active); with NCI-H226 lung it was -29.2% (active); with NCI-H322M lung, -23.1% (active); with HOP-62 NSCLC it was -62.2% (active); with NCI-H460 lung, -73.6% (active); with HOP-92 NSCLC it was -26.2% (active). Moreover, the growth in the assay with NCI-H522 lung was -70.4% (active); in the assay with A549/ATCC NSCLC, -1.89% (active); with 786-0 renal, -92.4% (active); in the assay with COLO 205 colon, -95.3% (active).

As for `Cc1ccccc1C(=O)NN`, the growth was 104% in the assay on NCI-H23 lung; 113% with NCI-H226 lung; 90.6% in the assay with NCI-H322M lung; 93.3% in the assay with HOP-62 NSCLC; 115% with NCI-H460 lung; 80.6% with HOP-92 NSCLC. Further, the growth with NCI-H522 lung was 92%; in the assay with A549/ATCC NSCLC, 89.2%; with 786-0 renal, 112%; with COLO 205 colon, 110%.

In the case of `Cc1ccc(C(=O)NN2C(=O)CSC2c2cccc([N+](=O)[O-])c2)cn1` (stereo not given), the growth in the assay on NCI-H23 lung is 93.2%; in the assay with NCI-H226 lung, 95.6%; in the assay on NCI-H322M lung it was 104%; in the assay on HOP-62 NSCLC, 93%; with NCI-H460 lung it was 108%; in the assay with HOP-92 NSCLC it was 81.3%. For the same molecule, the growth was 109% in the assay on NCI-H522 lung, 92.9% with A549/ATCC NSCLC, 106% in the assay with 786-0 renal and 105% with COLO 205 colon.

For `O=C(CCc1nnc(-c2c(Cl)cccc2Cl)o1)c1nc2ccccc2[nH]1`, the growth in the assay on NCI-H23 lung is 61.9%; in the assay on NCI-H226 lung, 83.7%; in the assay on NCI-H322M lung it was 76%; with HOP-62 NSCLC it was 71.6%; in the assay with NCI-H460 lung, 77.3%; with HOP-92 NSCLC, 6.67% (active). The growth in the assay on NCI-H522 lung is 49.8%; with A549/ATCC NSCLC, 69.7%; with 786-0 renal, 73.8%; in the assay with COLO 205 colon, 62.6%.

With `C=C(C)[C@@H]1CC[C@]2(N=C=O)CC[C@]3(C)[C@H](CC[C@@H]4[C@@]5(C)Cc6c([nH]c7ccccc67)C(C)(C)[C@@H]5CC[C@]43C)[C@@H]12`, the growth with NCI-H23 lung is 98%; with NCI-H226 lung it was 90.5%; in the assay with NCI-H322M lung, 88.4%; with HOP-62 NSCLC, 89%; in the assay with NCI-H460 lung it was 39.5%; in the assay with HOP-92 NSCLC, 66.2%. The growth with NCI-H522 lung is 53.4%; in the assay with A549/ATCC NSCLC, 73.5%; in the assay with 786-0 renal, 66.7%; in the assay with COLO 205 colon it was 65.6%.

`O=c1c2cc(F)ccc2sc2c(N3CCNCC3)nc3ccccc3c12`: the growth with NCI-H23 lung was 68.8%; with NCI-H226 lung, 88%; with NCI-H322M lung, 60.3%; with HOP-62 NSCLC, 61.4%; with NCI-H460 lung, -76.4% (active); in the assay on HOP-92 NSCLC, 36.8%. Besides, the growth was 39.3% with NCI-H522 lung, 34.4% in the assay on A549/ATCC NSCLC, 65.7% with 786-0 renal and -49.6% (active) in the assay on COLO 205 colon.

In the case of `CCCSc1nc2ccc(C)cc2cc1/C=[N+](\[O-])c1ccccc1`, the growth with NCI-H23 lung is 42.1%; in the assay on NCI-H226 lung it was 70.8%; in the assay with NCI-H322M lung, 90.9%; in the assay with HOP-62 NSCLC, 25.5%; with NCI-H460 lung it was 96.7%; with HOP-92 NSCLC it was 19.2%. The growth was 72.8% in the assay with NCI-H522 lung, 95.4% with A549/ATCC NSCLC, 34.6% in the assay on 786-0 renal and 101% with COLO 205 colon.

For `C[C@H]1[C@H]2[C@H]3CC[C@@H]4[C@@]5(C)CC[C@H](O)C(C)(C)[C@@H]5CC[C@@]4(C)[C@]3(C)CC[C@]23CO[C@]1(C)[C@@H](C(=O)/C=C\c1cccnc1)C3`, the growth was 59.5% in the assay on NCI-H23 lung; 76.6% in the assay with NCI-H226 lung; 88.4% with NCI-H322M lung; 81.7% in the assay with HOP-62 NSCLC; 40.7% with NCI-H460 lung; 79.1% with HOP-92 NSCLC. Besides, the growth is 38% in the assay on NCI-H522 lung, 57.8% in the assay with A549/ATCC NSCLC, 63.6% with 786-0 renal and 56.3% in the assay with COLO 205 colon.

Regarding `COc1ccc(C(=S)N2CCN(c3cccc(C)c3)CC2)cc1OC`, the growth in the assay on NCI-H23 lung is 65.2%; with NCI-H226 lung it was 98.4%; in the assay with NCI-H322M lung, 99.7%; in the assay on HOP-62 NSCLC, 90.6%; in the assay with NCI-H460 lung it was 51.8%; with HOP-92 NSCLC, 81%. The growth in the assay with NCI-H522 lung was 22.8%; with A549/ATCC NSCLC, 59.4%; in the assay with 786-0 renal, 80.6%; in the assay on COLO 205 colon, 80.2%.

Values taken from PubChem BioAssay (NCI).
